LANA-H2B inh – blocks KSHV LANA binding to histone H2A/H2B | inhibition, % (test concentration not listed) | 320,000 compounds, 0.6% hits | Q9QR71 | AID 2629 | cell-free LANA-H2A/H2B peptide, fluorescence polarization; in the data active = inhibition mostly above about 10%, no sharp cut-off; inactive = mostly below about 6.7%
VLA-4 inh – inhibition in a human VLA-4 binding assay | VLA-4 expressing cells, ligand binding flow cytometry | 330,000 compounds, 0.2% hits | inhibition, % (about 7 µM as worked out from the volumes in the protocol) | P13612
GRK2 aptamer HTS – blocks RNA aptamer binding to human GRK2. bead flow cytometry, FAM-aptamer displacement from GRK2. inhibition of aptamer binding, % at 10 µM. 330,000 compounds, 0.59% hits. AID 488847;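 active = inhibition of aptamer binding above 40%, roughly 3 SD of noise, on plates passing a quality check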;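 also: median bead fluorescence of bound FAM aptamer so fluorescent compounds give negative values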
Target sequence (P25098 whole entry, looked up): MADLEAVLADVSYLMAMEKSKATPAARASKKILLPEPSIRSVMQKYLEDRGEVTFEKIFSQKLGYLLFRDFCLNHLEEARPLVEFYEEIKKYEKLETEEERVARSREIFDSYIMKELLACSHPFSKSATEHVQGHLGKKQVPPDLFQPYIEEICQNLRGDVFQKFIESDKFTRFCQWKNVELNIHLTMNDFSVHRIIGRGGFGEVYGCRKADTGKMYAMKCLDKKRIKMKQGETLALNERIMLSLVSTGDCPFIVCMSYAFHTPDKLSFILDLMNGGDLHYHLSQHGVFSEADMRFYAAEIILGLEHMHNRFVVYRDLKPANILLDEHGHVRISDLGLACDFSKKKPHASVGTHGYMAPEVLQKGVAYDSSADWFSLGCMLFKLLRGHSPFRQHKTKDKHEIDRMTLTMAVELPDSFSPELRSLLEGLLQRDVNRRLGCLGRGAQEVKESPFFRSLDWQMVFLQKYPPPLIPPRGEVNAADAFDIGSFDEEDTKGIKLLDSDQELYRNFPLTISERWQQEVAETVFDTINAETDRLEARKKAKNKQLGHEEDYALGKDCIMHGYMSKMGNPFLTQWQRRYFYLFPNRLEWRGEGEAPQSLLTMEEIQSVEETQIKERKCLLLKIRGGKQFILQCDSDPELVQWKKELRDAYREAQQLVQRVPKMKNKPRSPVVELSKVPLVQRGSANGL
PKD1 kinase inh – blocks activity of human protein kinase D1; Q15139; PKD1 kinase fluorescence polarization assay; inhibition, % (no concentration beside the values); 200,000 compounds, 0.056% hits; AID 797
Pemphigus Ab inh – blocks pemphigus antibody binding to human desmoglein-3; P32926; DSG3-coupled beads, scFv-anti-DSG3-GFP binding, flow cytometry; active compounds read low; 310,000 compounds, 0.48% hits; binding (percent of control), % at 10 µM;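 active = binding more than 3 SD below its plate's average and above zero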;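 also: hits lower antibody fragment binding to DSG3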
HDAC3 inhib – blocks human histone deacetylase 3; O15379; recombinant HDAC3, fluorogenic peptide/trypsin coupled, fluorescence; inhibition, % at 8.3 µM; 320,000 compounds, 0.15% hits; AID 2718; in the data active = inhibition above about 26%, passing the limit was not always enough
VLA-4 allo CP – human VLA-4 allosteric modulation in cherry picked compounds | shares compounds with VLA-4 inh | U937 cells, HUTS-21 LIBS mAb binding, flow cytometry; LDV ligand present at threefold Kd | inhibition, % at 6.7 µM | 1,300 compounds, 2% hits | AID 2813; in the data active = inhibition above about 40%;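 also: 0% = ligand without compound and 100% = no ligand background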
Active calls of the source: *; ? = inconclusive; / = no result shown; ! = not active in a repeat. In the library only some 1.8% were active in any assay of this set; here they are far more common. Rule as the data show it, unless noted: active = inhibition above about 50%; inactive = the rest.

SMILES | LANA-H2B inh | VLA-4 inh | GRK2 aptamer HTS | PKD1 kinase inh | Pemphigus Ab inh | HDAC3 inhib | VLA-4 allo CP
COc1ccc(-c2nnc(SCc3ccccc3F)o2)cc1OC | -7 | 95* | 0 | 7 | 100 | 4 | 5
CCS(=O)(=O)c1nc(S(=O)(=O)c2ccc(Cl)cc2)c(NCCN2CCOCC2)s1 | -3 | -3 | 0 | / | 98 | -4 | /
COC(=O)c1c(C)[nH]c(C(=O)COC(=O)c2c(C)noc2C)c1C | 2 | -5 | 3 | / | 102 | 2 | -4
CCOC(=O)c1c(NC(=O)C2c3ccccc3Oc3ccccc32)sc(C(N)=O)c1C | 0 | 14 | 0 | 0 | 108 | -5 | 15
COc1cc2c(cc1OC)C(c1ccc(N(C)C)cc1)CC(=O)N2 (stereo unspecified) | -1 | 23 | 0 | -4 | 89 | 2 | /
COCOCCn1cc(CN2CCS(=O)(=O)N(Cc3ccc(-c4ccc(OC)cc4)cc3)C(C)C2=O)nn1 (stereo unspecified) | / | / | / | / | 105 | / | /
CC1(C)Cc2c(sc(N)c2C#N)C(C)(C)N1 | 8 | -2 | 0 | -1 | 96 | 6 | /
O=c1c2[nH]c3cccc(Cl)c3c2ncn1CCN1CCCCC1 | 2 | -1 | 0 | -7 | 103 | ? | 5
CN1OC[C@@H]2CN(S(=O)(=O)c3cccc4ccccc34)[C@H](c3ccc(-c4cccnc4)cc3)C[C@@H]21 | / | / | / | / | 95 | / | /
O=C(CSc1nn(-c2ccccc2)c(=S)s1)Nn1cnnc1 | -11 | 1 | 13 | -4 | / | 4 | /
COc1ccc(C2CC(=O)Nc3cc(OC)c(OC)cc32)cc1Br (stereo unspecified) | -2 | 8 | 1 | / | 108 | -5 | 6
CC(C)C(NS(=O)(=O)c1ccc2c(c1)C(C)(C)C(=O)N2C)C(=O)NCc1ccccc1Cl (stereo unspecified) | -4 | 74* | 1 | / | 100 | -1 | -15
O=C(NCCc1ccccc1)C(=O)NCC1OCCN1S(=O)(=O)c1ccc(F)cc1 (stereo unspecified) | 2 | 0 | 1 | / | 112 | -8 | /
C=CC[C@@H](CC(=O)NCCO)C(=O)N[C@H](C)COC(=O)[C@@H](CC=C)Cc1ccc(F)cc1 | 4 | 4 | 2 | / | 114 | -4 | /
CCc1ccccc1-n1nnnc1-c1cnccc1C(F)(F)F | 3 | 2 | 0 | / | 109 | 0 | /
COc1ccc(OCC(=O)Nc2ccccc2C(=O)NC(C)C)cc1 | 9 | 1 | 2 | -3 | 103 | -3 | -2
Cc1cc(C)nc(NC(=O)c2cccc(Cl)c2)n1 | 1 | 53* | 2 | -11 | 98 | -4 | -2
C#C[C@]1(O)CC[C@H]2[C@@H]3CCc4cc(OC5CCCC5)ccc4[C@H]3CC[C@@]21C | -1 | 53* | 1 | / | 102 | 0 | 18
O=C(COC(=O)c1ccc(Br)o1)c1ccc(S(=O)(=O)N2CCCCC2)cc1 | -2 | 3 | 1 | / | 106 | -1 | /
CCOC(=O)C1(CCCc2ccccc2)CCN(Cc2nccn2CC)CC1 | -2 | 17 | 0 | 6 | 107 | 0 | /
COc1ccccc1CC(=O)N1CCN(S(=O)(=O)c2ccccc2F)CC1 | 2 | 52* | 0 | / | 102 | 2 | -7
COc1ccccc1N1CCN(C(=O)C(C)NC(=O)c2ccco2)CC1 (stereo unspecified) | -5 | 2 | 1 | / | 106 | 3 | /
Cc1ccc(C)c(SCC(=O)Nc2ccc(C)c(S(=O)(=O)N3CCOCC3)c2)c1 | -2 | 2 | 0 | / | 100 | 5 | /
Cc1ccc(S(=O)(=O)NNC(=O)CCC(=O)Nc2ccc(C)cc2C)cc1 | -2 | 47 | 0 | -6 | 109 | -1 | -12
COc1ccc(N)cc1S(=O)(=O)Nc1ccccc1Cl | 5 | -4 | 1 | / | 80 | 3 | -2
SMILES | LANA-H2B inh | VLA-4 inh | GRK2 aptamer HTS | PKD1 kinase inh | Pemphigus Ab inh | HDAC3 inhib | VLA-4 allo CP
CSc1ccc(/C=N/S(=O)(=O)c2ccccc2)cc1 | 1 | 8 | 0 | / | 91 | -7 | /
CCNC(=O)N1CCN(C(=O)NCC)CC1 | -3 | 7 | 0 | 2 | 102 | 0 | /
CCC(C)C(NC(=O)C(N)CC(C)C)C(=O)NC(CCC(=O)OCc1ccccc1)C(N)=O (stereo unspecified) | 6 | 54* | 0 | -5 | 107 | -6 | 5
Cc1ccc(OCC(=O)OCc2nc3scc(-c4ccccc4)c3c(=O)[nH]2)cc1C | -10 | 25 | 5 | / | 99 | ? | /
CCOC(=O)c1ccc(N2C(=O)CC(N3CCOCC3)C2=O)cc1 (stereo unspecified) | 2 | 5 | 0 | 1 | 99 | 0 | 0
O=C(N/N=C/C(Br)=C/c1ccccc1)c1ccncc1 | -3 | 3 | 1 | / | / | 8 | /
CCn1c(Cc2ccccc2)nnc1SCC(=O)Nc1ccc(N2CCOCC2)c(Cl)c1 | 3 | -7 | 0 | 1 | 108 | 2 | /
NC(=O)c1ccccc1NS(=O)(=O)c1ccc(F)cc1 | -7 | 5 | 1 | -2 | 117 | 1 | 0
CCOC(=O)C1(C(F)(F)F)N=C(C(F)(F)F)Nc2ccccc21 (stereo unspecified) | 2 | 56* | 0 | -3 | 96 | -6 | 1
COc1cc2c(cc1OC)C(C)N(CCN1C(=O)c3ccccc3C1=O)CC2 (stereo unspecified) | 1 | 44 | 0 | / | 91 | -11 | -7
COC(C/C=C/[C@@H](O)[C@H](C)OCc1ccccc1)OC | 2 | / | / | / | 107 | -7 | /
COc1cccc2cc(C(C)OC(=O)Nc3ccc(C)cc3)oc12 (stereo unspecified) | -3 | 1 | 2 | 6 | 95 | 6 | /
O=C(Oc1ccc(-c2cnc3ccccc3n2)cc1)c1ccco1 | 3 | 8 | 0 | -9 | 106 | -3 | /
CCOC(=O)c1cc(CC)sc1NC(=O)C(c1ccccc1)c1ccccc1 | 1 | -13 | 0 | 5 | 106 | 8 | -7
Cc1ccc(O)c([C@H](CCN(C(C)C)C(C)C)c2ccccc2)c1 | 0 | 53*! | 1 | / | 108 | 3 | -10
Cc1ccc(C2=[N+]([O-])C3(CCCCC/C3=N\NC(N)=S)N(O)C2(C)C)o1 (stereo unspecified) | 0 | -4 | 4 | -5 | / | 8 | /
O=C(O)c1cc(O)ccc1NC(=O)C(c1ccccc1)c1ccccc1 | 0 | 22 | 2 | / | 100 | -6 | 0
C=CCc1c(C)nc(-c2ccccc2)nc1N/N=C(\C)c1ccccc1 | / | 4 | 0 | -1 | 102 | / | /
O=C(Cn1c(=O)oc2ccccc21)Nc1ccc(Cl)cc1Cl | 2 | -9 | 2 | / | 101 | -1 | -9
O=C(Nc1ccc(F)cc1F)N1CCN(C/C=C/c2ccccc2)CC1 | -5 | 55* | 0 | 4 | 103 | 2 | 5
N#Cc1ccccc1Cn1cc(/C=C/[N+](=O)[O-])c2ccccc21 | 0 | 42 | 0 | 3 | 119 | 1 | 31

Assay outcomes as filed in PubChem.
